Reference: PubChem BioAssay (NCATS)

Assay: High-throughput drug toxicity screening in the BPDCN cell line Cal-1 (AID 1224825)
Conditions: Cal-1 BPDCN cell viability, qHTS; at 45.8 µM (top of the series) unless noted
Text: Blastic plasmacytoid dendritic cell neoplasm (BPDCN) is a rare, aggressive and largely incurable hematologic malignancy originating from plasmacytoid dendritic cells (pDCs). Although an initial response to chemotherapy is common, BPDCN prognosis is extremely poor and most patients relapse with drug-resistant disease leading to a median overall survival of ~1 year after diagnosis. To explore novel potential therapeutic strategies in BPDCN, we performed a high-throughput drug toxicity screening in BPDCN cell liens, using of a library of 1,912 small molecules, enriched for compounds that are either approved or in early stages of development for cancer therapy.
A total of 500 exponentially growing Cal-1 cells were seeded per well in 5 uL of media (RPMI + Glutamine, without phenol red plus10% FBS and 1X Pen/Strep) into 1536-well solid white high base tissue culture treated Greiner One Bio Plates (789173-F), using a multidrop combi dispenser and a small sterile cassette. Compounds and controls totaling 23nL per well (negative control DMSO and positive control 9.2 uM Bortezomib-final) were immediately added to the plates using a 1536 head pin tool from Kalypsys. The plates were then covered with stainless steel gasket lids from Kalypsys and incubated for 48 hours at 37C under 95% relative humidity with 5% CO2. After 48 hours, the plates were removed and allowed to reach room temperature before 3 uL of Cell Titer Glo reagent (Promega) were added using an Aurora Flying Reagent Dispenser Bioraptor. The plates were then spun at 1000 rpms to remove bubbles and incubated for 15 minutes at room temperature before reading on a ViewLux using a luminescent filter with a 10 second exposure. The relative luciferase units were used to calculated percent activity using DMSO as 100% and Bortezomib as 0%.

Compound | viability (% of control)
CN1[C@H]2CC[C@H]1CC(OC(=O)c1c[nH]c3ccccc13)C2 (stereo not given in full) | 111%
CC[C@@H]([C@H](C)O)n1ncn(-c2ccc(N3CCN(c4ccc(OCC5CO[C@@](Cn6cncn6)(c6ccc(F)cc6F)C5)cc4)CC3)cc2)c1=O (stereo not given in full) | 108%
c1ccc(-c2oc3ncnc(NC[C@@H]4CCCO4)c3c2-c2ccccc2)cc1 | 42.1%
CON(C)C(=O)N1N=C(c2cc(F)ccc2F)S[C@]1(CCCN)c1ccccc1 | 7.01%
CCCCC(C=O)NC(=O)C(CC(C)C)NC(=O)OCc1ccccc1 (stereo not given) | 62.2%
COc1c(C)c2c(c(O)c1CC=C(C)CCC(=O)OCCN1CCOCC1)C(=O)OC2 | 13.5%
O=C(CC12CC3CC(CC(C3)C1)C2)Nc1cccc2nc(NCCNCCO)ccc12 | 5.92%
Cc1ccc(S(=O)(=O)Nc2nc3ccccc3nc2Nc2ccc3nsnc3c2)cc1 | 14.1% [at 23.2 µM]
CCC(=C(c1ccc(O)cc1)c1ccc(OCCNC)cc1)c1ccccc1 | 4.15%
Cc1ccc(NC(=O)c2ccc(CN3CCN(C)CC3)cc2)cc1Nc1nc(-c2cccnc2)cs1 | 6.7%
CCC(c1ccc(O)cc1)C(CC)c1ccc(O)cc1 (stereo not given) | 104%
COc1cc2ncnc(Nc3cc(Br)c(O)c(Br)c3)c2cc1OC | 11%
CN(C)CCOc1ccc(-c2nc(-c3ccc4c(c3)CCC4=NO)c(-c3ccncc3)[nH]2)cc1 | 36.1%
CCOC(=O)[C@H]1O[C@H]1C(=O)N[C@@H](CC(C)C)C(=O)NCCC(C)C | 95%
Cc1ccc(C(=O)N(CCCN)[C@@H](c2oc3cc(Cl)ccc3c(=O)c2Cc2ccccc2)C(C)C)cc1 | 3.72%
CC1CNc2c(cccc2S(=O)(=O)N[C@@H](CCCN=C(N)N)C(=O)N2CC[C@@H](C)C[C@@H]2C(=O)O)C1 (stereo not given in full) | 6.64%
Clc1ccc(C2(c3ccc(-c4cn[nH]c4)cc3)CCNCC2)cc1 | 10.8%
COc1ccc(-c2oc3c(CC=C(C)C)c(O)cc(O)c3c(=O)c2O)cc1 | 45.1%
CNC(=O)c1c(-c2ccc(F)cc2)oc2cc(N(CCO)S(C)(=O)=O)c(C3CC3)cc12 | 8.15%
CN[C@@H]1CN(c2ccc3c(=O)c(C(=O)O)cn(-c4nccs4)c3n2)C[C@@H]1OC | 3.44% [at 23.2 µM]

Compound | viability (% of control)
C#C[C@]1(O)CC[C@H]2[C@H]3CCc4cc(OC)ccc4[C@H]3CC[C@@]21C | 98%
CO[C@H]1/C=C\O[C@@]2(C)Oc3c(C)c(O)c4c(O)c(c5c(nc6cc(C)ccn65)c4c3C2=O)NC(=O)C(C)=CC=C[C@H](C)[C@H](O)[C@@H](C)[C@@H](O)[C@@H](C)[C@H](OC(C)=O)[C@H]1C | 32.4%
CC(C)c1c(C(=O)Nc2ccccc2)c(-c2ccccc2)c(-c2ccc(F)cc2)n1CC[C@H](O)C[C@@H](O)CC(=O)O | 93.6%
CCCCn1c(=O)n(Cc2ccccc2F)c(=O)c2[nH]c(Cc3ccc(NC(C)=O)cc3)nc21 | 86%
Cc1cccc(-c2[nH]c(C(C)(C)C)nc2-c2ccc3c(c2)OCO3)n1 | 17.9%
O=C(O)C1=NC(C(=O)O)CC(C=CN2c3cc(O)c(OC4OC(CO)C(O)C(O)C4O)cc3CC2C(=O)O)=C1 (stereo not given) | 136%
Cc1ccc(C(=O)N(CCCN)[C@@H](c2nc3cc(Cl)ccc3c(=O)n2Cc2ccccc2)C(C)C)cc1 | 3.23%
Cc1nc(C(=O)NCC(=O)O)c(O)c2ccc(Oc3ccccc3)cc12 | 115%
O=S(=O)(O)c1ccc2cc(N=Nc3cc(S(=O)(=O)O)c4cccnc4c3O)ccc2c1 | 89.1%
COc1ccc2c(c1)CC[C@H]1[C@@H]2CC[C@]2(C)[C@@H](NCCCCCCN3C(=O)C=CC3=O)CC[C@H]12 | 43%
CCOC(=O)[C@@H](N)CCC(=O)N[C@@H](CSCc1ccccc1)C(=O)N[C@@H](C(=O)OCC)c1ccccc1 | 90.7%
CC=C1C2C=C(C)CC1(N)c1ccc(=O)[nH]c1C2 (stereo not given) | 128%
O=C(CCCN1CCN(c2ccc(F)cc2)CC1)NC1c2ccccc2CSc2ccccc21 (stereo not given) | 58.7%
CN1CC(=O)NC1=NC(=O)Nc1cccc(Cl)c1 | 31.9%
CC(C)=CCCC(C)=CCCC(C)=CCCC(C)=CCCC(C)=CCCC(C)=CCCC(C)=CCCC(C)=CCCC(C)=CCO | 121%
CCN(CC)CCCCNc1nc2cc(Cl)c(Cl)cc2nc1-c1ccc(-c2cccs2)s1 | 4.45%
CC[C@H](NC(=O)[C@H](C)NC)C(=O)N1C[C@@H](O)C[C@H]1Cc1c(-c2[nH]c3cc(F)ccc3c2C[C@H]2C[C@H](O)CN2C(=O)[C@H](CC)NC(=O)[C@H](C)NC)[nH]c2cc(F)ccc12 | 7.23%
O=C(C=Cc1ccc(O)cc1)c1ccc(O)cc1O | 4.05%
CO[C@H]1C=CO[C@@]2(C)Oc3c(C)c(O)c4c(O)c(c(C=NN5CCN(C)CC5)c(O)c4c3C2=O)NC(=O)C(C)=CC=C[C@H](C)[C@H](O)[C@@H](C)[C@@H](O)[C@@H](C)[C@H](OC(C)=O)[C@H]1C | 41.4% [at 15.3 µM]
C[C@@H](NC(=O)c1ncnc(N)c1Cl)c1ncc(C(=O)Nc2cc(C(F)(F)F)c(Cl)cn2)s1 | 66.8%
